Experimental data: PubChem BioAssay AID1159580 (chemical genetic matrix, 2015)
Several values for one entry are separate records, joined by “and”; a condition that tells them apart may be missing. Equal entries are not always repeated. In all, about 5,500 compounds went through this assay and about 2,000 (36%) were called active. Roughly 18% stayed inconclusive and do not appear here. Cut-off read from the data, not from the text of the source: active = normalized growth mostly below about 0.91 (no sharp cut-off); inconclusive = no clear call, values can overlap the other calls; inactive = mostly above about 0.92. The list shows a part of the results.

Test: chemical genetic growth profiling, strain panel (AID 1159580);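 note: tested at 20 µM; growth read once vehicle control cultures reached saturation at 30 °C; 1 = growth at the plate median or of vehicle wells; lower values mean less growth of the strain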
Settings: S. cerevisiae deletion strains, growth OD

Measured: normalized growth

C[C@]12CCC3c4ccc(OS(=O)(=O)O)cc4CCC3C1CC[C@H]2O (some centres undefined)
inactive: locus YAL013W, strain DEP1, active compounds read low 0.998 | locus YAL021C, strain ccr4, active compounds read low 0.986 | locus YAL026C, strain drs2, active compounds read low 0.973 | locus YAL030W, strain snc1, active compounds read low 1 | locus YBL061C, strain skt5, active compounds read low 0.969 | locus YBR009C, strain hhf1, active compounds read low 1.04 | locus YBR021W, strain FUR4, active compounds read low 0.983 | locus YBR023C, strain chs3, active compounds read low 0.966 | locus YBR171W, strain sec66, active compounds read low 0.983 | locus YBR229C, strain ROT2, active compounds read low 0.988 | locus YBR231C, strain swc5, active compounds read low 0.993 | locus YBR279W, strain paf1, active compounds read low 0.978 | locus YCL011C, strain gbp2, active compounds read low 0.961 | locus YCL016C, strain dcc1, active compounds read low 0.948 | locus YCL029C, strain bik1, active compounds read low 0.99 | locus YCL061C, strain MRC1, active compounds read low 0.975 | locus YCL069W, strain vba3, active compounds read low 0.985 | locus YCR088W, strain abp1, active compounds read low 0.983 | locus YDL005C, strain med2, active compounds read low 0.984 | locus YDL035C, strain GPR1, active compounds read low 0.991 | locus YDL040C, strain nat1, active compounds read low 0.985 | locus YDL074C, strain BRE1, active compounds read low 1.02 | locus YDL101C, strain DUN1, active compounds read low 0.996 | locus YDL134C, strain PPH21, active compounds read low 0.978 | locus YDL185W, strain tfp1, active compounds read low 0.99 | locus YDL192W, strain arf1, active compounds read low 0.987 | locus YDR001C, strain nth1, active compounds read low 0.974 | locus YDR069C, strain doa4, active compounds read low 0.981 | locus YDR101C, strain arx1, active compounds read low 0.988 | locus YDR137W, strain rgp1, active compounds read low 0.955 | locus YDR150W, strain NUM1, active compounds read low 0.997 | locus YDR159W, strain sac3, active compounds read low 0.984 | locus YDR162C, strain NBP2, active compounds read low 0.986 | locus YDR195W, strain ref2 0.97 | locus YDR297W, strain sur2, active compounds read low 0.986 | locus YDR318W, strain mcm21, active compounds read low 0.986 | locus YDR334W, strain swr1, active compounds read low 0.968 | locus YDR335W, strain msn5, active compounds read low 0.968 | locus YDR388W, active compounds read low 0.986 | locus YDR392W, strain spt3, active compounds read low 0.907 | locus YDR502C, strain sam2, active compounds read low 0.986 | locus YEL003W, strain gim4, active compounds read low 1 | locus YEL037C, strain rad23, active compounds read low 0.989 | locus YEL061C, strain CIN8 (second series), active compounds read low 0.981 | locus YEL061C, strain CIN8, active compounds read low 0.996 | locus YER015W, strain faa2, active compounds read low 0.986 | locus YER016W, strain bim1, active compounds read low 0.942 | locus YER110C, active compounds read low 0.978 | locus YER111C, strain swi4, active compounds read low 0.965 | locus YER155C, strain BEM2 (second series), active compounds read low 1 | locus YER155C, strain BEM2, active compounds read low 0.994 | locus YER167W, strain BCK2, active compounds read low 0.987 | locus YFR010W, strain ubp6, active compounds read low 0.998 | locus YGL078C, strain dbp3, active compounds read low 0.986 | locus YGL086W, strain mad1, active compounds read low 0.988 | locus YGL167C, strain pmr1, active compounds read low 0.973 | locus YGL173C, strain kem1, active compounds read low 0.999 | locus YGL227W, strain vid30, active compounds read low 0.981 | locus YGL240W, strain doc1, active compounds read low 1.01 | locus YGL248W, strain PDE1, active compounds read low 0.997 | locus YGL253W, strain hxk2, active compounds read low 0.953 | locus YGR078C, strain PAC10, active compounds read low 1.01 | locus YGR135W, strain pre9, active compounds read low 0.96 | locus YGR229C, strain SMI1, active compounds read low 1.01 | locus YGR252W, strain gcn5, active compounds read low 0.997 | locus YHR013C, strain ard1, active compounds read low 0.92 | locus YHR027C, strain rpn1, active compounds read low 0.965 | locus YHR030C, strain SLT2, active compounds read low 0.99 and 0.957 | locus YHR079C, strain IRE1 (second series), active compounds read low 0.986 | locus YHR079C, strain IRE1, active compounds read low 0.959 | locus YHR094C, strain hxt1, active compounds read low 0.987 | locus YHR129C, strain ARP1, active compounds read low 0.988 | locus YHR142W, strain chs7, active compounds read low 0.951 | locus YHR200W, strain rpn10, active compounds read low 0.987 | locus YIL066C, strain RNR3, active compounds read low 0.984 | locus YIL073C, strain SPO22, active compounds read low 0.954 | locus YIL125W, strain kgd1, active compounds read low 0.988 | locus YIR030C, strain dcg1, active compounds read low 0.992 | locus YJL092W, strain hpr5, active compounds read low 0.978 | locus YJL095W, strain BCK1 (second series), active compounds read low 0.969 | locus YJL095W, strain BCK1, active compounds read low 1.02 and 0.969 | locus YJL115W, strain asf1, active compounds read low 0.947 | locus YJL129C, strain trk1, active compounds read low 0.911 | locus YJL134W, strain LCB3, active compounds read low 0.993 | locus YJL154C, strain vps35, active compounds read low 0.976 | locus YJL164C, strain tpk1, active compounds read low 0.983 | locus YJL166W, strain qcr8, active compounds read low 0.998 | locus YJL168C, strain set2, active compounds read low 1 | locus YJL187C, strain SWE1 (second series), active compounds read low 1.01
